From PubChem BioAssay AID504336 (NMMLSC, 2011)
A number with no mark means an inactive call.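 Rule for the calls: active = compounds whose GFP signal falls below 65% of the DMSO control level; inconclusive = fewer than 70 yeast cells counted in the well; inactive = the rest.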

Experiment: TOR branch reporter RPL19A-GFP response – cell-based, S. cerevisiae, third cherry pick, flow cytometry, confirmation (AID 504336);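 note: median GFP fluorescence of all gated yeast cells by flow cytometry; ratio of well median fluorescence to plate mean of DMSO wells with DMSO = 100%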
Conditions: S. cerevisiae RPL19A-GFP strain, 3 h, at 10 µM, active compounds read low

Row | Structure (SMILES) | GFP response relative to DMSO
1 | C/C(O)=C(\C#N)C(=O)Nc1cc(Br)ccc1Br | 97.5%
2 | Cc1ccc2c(c1N)C(=O)c1ccccc1C2=O | 101%
3 | CCN1CCN(c2ncnc3ccc(Br)cc23)CC1 | 100%
4 | CN(C)C(=O)Oc1ccnc2cc(Cl)ccc12 | 102%
5 | CN1CCN(c2ncnc3ccc(Br)cc23)CC1 | 99.3%
6 | CN(C)C(=O)Oc1ccc(Cl)c2cccnc12 | 101%
